# Test results: PubChem BioAssay (NCI)
# Compounds without any hit were thinned out: in the full panel of roughly 79,000, 15% have a hit. Values without a mark were called inactive. Calls of active or inactive are those of the source. Rule as the data show it: active = growth inhibition above about 70%; inactive = the rest.
# Experiments:
# [1] = NCI Yeast Anticancer Drug Screen. Data for the rad50 strain (AID 155);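 also: 0% = growth of vehicle-only cultures of the same strain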; conditions: S. cerevisiae rad50 strain growth inhibition; at 50.0 µM; hits give high values
# How it was run: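 DNA repair mutant yeast, compound exposure, growth read-out; inhibition is taken relative to vehicle.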
# [2] = NCI Yeast Anticancer Drug Screen. Data for the mec2-1 strain (AID 157); conditions: S. cerevisiae mec2-1 strain, at 50.0 µM, hits give high values
# How it was run: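 Mutant yeast (mec2-1) grown with compound; growth inhibition relative to vehicle control reported.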
# [3] = NCI Yeast Anticancer Drug Screen. Data for the sgs1 mgt1 strain (AID 161);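 also: 0% = growth of cultures given vehicle only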; conditions: S. cerevisiae sgs1 mgt1 strain, at 50.0 µM, hits give high values
# How it was run: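 Compounds are added to genetically altered yeast, and growth is compared with cultures given vehicle alone to give percent inhibition.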
# [4] = NCI Yeast Anticancer Drug Screen. Data for the cln2 rad14 strain (AID 165);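 also: 0% = growth equal to vehicle treated cultures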; conditions: S. cerevisiae cln2 rad14 strain, at 50.0 µM, hits give high values
# How it was run: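 Readout is yeast growth inhibition versus vehicle-treated controls, using a strain with cln2 and rad14 alterations exposed to compound.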
# [5] = NCI Yeast Anticancer Drug Screen. Data for the bub3 strain (AID 167); conditions: S. cerevisiae bub3 mutant strain, at 50.0 µM, hits give high values
# How it was run: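 In this screen, a yeast mutant lacking normal mitotic checkpoint function is challenged with compound. Relative growth versus vehicle gives the inhibition value.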
# [6] = NCI Yeast Anticancer Drug Screen. Data for the mlh1 rad18 strain (AID 175); conditions: S. cerevisiae mlh1 rad18 strain growth inhibition; at 50.0 µM; hits give high values
# How it was run: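 Genetically defined yeast (DNA repair-deficient) exposed to compounds; growth inhibition determined relative to vehicle.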
Structure (SMILES),growth inhibition [1],growth inhibition [2],growth inhibition [3],growth inhibition [4],growth inhibition [5],growth inhibition [6]
CCC(CC)CNC(=O)C(Cl)Cl,-2.25%,-9.8%,18.6%,-18.1%,-3.4%,-1%
O=S1(=O)OCCOS(=O)(=O)C1(Cl)Cl,-32.6%,-41.5%,-18%,-11.4%,-31.6%,-8.65%
O=C(O)c1cc(Cl)nc(Cl)c1,-2.1%,22%,2.05%,-26.2%,17.4%,-14.8%
O=C1c2ccccc2OP(=O)(OCC(F)(F)F)OC1(C(F)(F)F)C(F)(F)F (stereo not given),-21.4%,-54.7%,-15.2%,-65.5%,-41.5%,-22.8%
CCOC(=O)C1C2(C)NC(=O)C1(Cc1ccccc1)c1cc(C)c(C)cc1O2 (stereo not given),-0.75%,16.5%,-11.8%,-6.15%,-3.3%,3.45%
O=C(O)C(Br)CBr (stereo not given),4.7%,17.6%,27.2%,-13.2%,-1.55%,34.5%
COc1ccc(CCF)cc1,-4.95%,4%,-0.7%,-9.85%,4.4%,-3.85%
CCOC(=O)C(O)(c1ccccc1)c1ccccc1,2.05%,-5.95%,6.85%,16.8%,-3.35%,31%
CCOC(=O)N[N+]12CCN(CC1)CC2,0.45%,-2.65%,1.95%,-12.9%,-1.2%,-11.1%
CN(C)C(=O)Oc1ccc(C2CCCN2C)cn1 (stereo not given),3.95%,5.45%,3.75%,-13.1%,-6%,-22.7%
CC(=O)CC(C)=O.CC(=O)CC(C)=O.CC(=O)CC(C)=O.[Tb],-0.8%,-7.7%,-3.95%,26.8%,-2.95%,-19.8%
COc1cc(N(CCCl)CCCl)c(OC)cc1C=Nc1cccc(Cl)c1,31.4%,10.3%,44.4%,10.6%,24.6%,34.2%
ClC1OC(Cl)(Cl)C(Cl)(Cl)OC1(Cl)Cl (stereo not given),7.7%,3.75%,35%,-4.25%,18.8%,45.9%
CN1C(=O)c2ccccc2NC(=O)C12OC2c1ccccc1 (stereo not given),-0.1%,18%,11.3%,10.2%,18.2%,8.15%
CC(=O)OC1CCC2(C)C(=CCC3C4C/C(=C\N5CCCC5)C(=O)C4(C)CCC32)C1 (stereo not given),51%,99% (active),46.8%,98.8% (active),97.2% (active),95.3% (active)
[N-]=[N+]=CC(=O)CCC(=O)C=[N+]=[N-],10.2%,-24%,-27.1%,-19.5%,-20.6%,-67.8%
O=C1NC2C(=CC(O)C(O)C2O)c2cc3c(cc21)OCO3 (stereo not given),29.9%,44.2%,35.8%,47.1%,39.1%,37.2%
S=C(N=Nc1ccccc1)NNc1ccccc1.[Zn+2],28.1%,-9.35%,19.4%,12.3%,36%,12.3%
O=C1CCCN1,-8.1%,-1.7%,3.1%,-4.85%,-0.2%,-11.7%
CCC(Cl)COP(=O)(OCC(Cl)CC)C(CC)OP(=S)(OCC(Cl)CC)OCC(Cl)CC (stereo not given),16.6%,11.3%,65.7%,94.8% (active),57.5%,20.9%
